According to PubChem BioAssay (EPA / NIEHS):
Calls of active or inactive are those of the source. The calls were made as follows: active = hit-call score of the fitted dose curve at least 0.9, where 1 is the maximum; inactive = score below 0.9.

Assays:
[1] = molecular target: Transcription factor E2F1 (Homo sapiens) (UniProt Q01094); experiment: ATG_E2F_CIS: Attagene CIS-FACTORIAL HepG2 Assay for human E2F Transcription Factor 1 (AID 2282935); settings: HepG2 Attagene cis-reporter, E2F reporter RNA transcripts; actives raise or lower the signal
How it was run: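 Gain or loss of reporter transcript, fitted against DMSO, reflects E2F1-driven transcription. Transiently transfected HepG2 dosed 24 h before RNA isolation. Quantified by fluorescent RT-PCR products separated by capillary electrophoresis.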

[2] = ATG_E_Box_CIS: Attagene CIS-FACTORIAL HepG2 Assay for human Enhancer Box (E-box) (AID 2282936); settings: HepG2 E-box cis-reporter transcription, actives raise or lower the signal
How it was run: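 E-box-driven reporter transcripts measured in transiently transfected HepG2 after 24 h exposure: RNA reverse-transcribed, PCR-amplified, fluorescently labelled, digested and resolved by capillary electrophoresis. Gain or loss relative to DMSO.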

[3] = ATG_M_61_CIS: Attagene CIS-FACTORIAL HepG2 Assay for M61 Transcription Factor (Internal Marker) (AID 2282937); settings: HepG2 Attagene CIS-FACTORIAL M61 internal marker reporter; actives raise or lower the signal
How it was run: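 Human liver HepG2, transient MRTU transfection (cis promoter elements), 24 h compound. Total RNA → oligo(dT) RT → PCR → FAM label → HpaI → CE. Internal background marker; bidirectional fitting, DMSO = baseline.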

[4] = ATG_EGR_CIS: Attagene CIS-FACTORIAL HepG2 Assay for human Early Growth Response 1 (EGR1) (AID 2282938); settings: HepG2 Attagene CIS-FACTORIAL EGR reporter mRNA; actives raise or lower the signal
How it was run: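 Transient transfection of human HepG2 with multiple cis-regulated reporter units, chemical exposure 24 h, total RNA isolated. Reverse transcription, PCR, fluorescent labelling and capillary electrophoresis quantify reporter transcripts; activity fitted bidirectionally against DMSO.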

[5] = ATG_M_19_CIS: Attagene CIS-FACTORIAL HepG2 Assay for M19 Transcription Factor (Internal Marker) (AID 2282939); settings: HepG2 Attagene CIS-FACTORIAL M19 internal marker reporter; actives raise or lower the signal
How it was run: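 Following a 24 h exposure, RNA from transfected HepG2 cells was reverse-transcribed, PCR-amplified with reporter-specific primers, end-labelled with 6-FAM and HpaI-digested before capillary separation. Values represent gain or loss versus DMSO.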

[6] = ATG_ERE_CIS: Attagene CIS-FACTORIAL HepG2 Assay for Estrogen Response Element (ERE) (AID 2282940); settings: HepG2 ERE cis-reporter, Attagene RNA transcript; actives raise or lower the signal
How it was run: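 HepG2, transient cis-reporter units, 24 h exposure. RNA isolated, oligo(dT) RT, reporter-specific PCR, FAM extension, HpaI cut, CE detection. Gain/loss-of-signal vs DMSO.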

[7] = ATG_Ets_CIS: Attagene CIS-FACTORIAL HepG2 Assay for human Erythroblast Transformation Specific (ETS) (AID 2282941); settings: HepG2 ETS cis-reporter transcription, actives raise or lower the signal
How it was run: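 Bidirectional fit versus DMSO of reporter mRNA signal, detected by RT-PCR and capillary electrophoresis in HepG2 cells transiently transfected with cis-element reporters and dosed 24 h.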

[8] = ATG_FoxO_CIS: Attagene CIS-FACTORIAL HepG2 Assay for human Forkhead box O (FoxO) (AID 2282943); settings: HepG2 Attagene cis-reporter, FoxO element, mRNA; actives raise or lower the signal
How it was run: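 Human hepatoma HepG2 cells carry transiently introduced reporter transcription units controlled by cis promoter elements. Chemical treatment lasted 24 h, and mRNA signal was compared with DMSO.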

[9] = ATG_GATA_CIS: Attagene CIS-FACTORIAL HepG2 Assay for human GATA Binding Protein (AID 2282944); settings: HepG2 GATA cis-element reporter, Attagene multiplex mRNA; actives raise or lower the signal
How it was run: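 DMSO serves as negative control and baseline for bidirectional fitting of reporter mRNA changes. HepG2 cells bearing transiently transfected cis-promoter reporters were exposed 24 h; transcripts detected via RT-PCR and capillary electrophoresis.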

[10] = ATG_GLI_CIS: Attagene CIS-FACTORIAL HepG2 Assay for human Zinc Finger Protein GLI1 (AID 2282945); settings: HepG2, Attagene cis-factorial reporter mRNA, GLI element; actives raise or lower the signal
How it was run: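 Bidirectional curve fits relative to DMSO, using reporter mRNA levels from RT-PCR plus capillary electrophoresis. Cells were HepG2 transiently carrying cis-regulated reporter constructs, harvested 24 h after dosing.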

[11] = molecular target: Bile acid receptor (Homo sapiens) (UniProt Q96RI1); experiment: ATG_IR1_CIS: Attagene CIS-FACTORIAL HepG2 Assay for human Nuclear Receptor Subfamily 1 Group H Member 4 (NR1H4), IR1 submotif (AID 2282946); settings: IR1 reporter transcription, actives raise or lower the signal
How it was run: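 HepG2 cells transiently transfected with multiplexed cis-element reporter units read endogenous transcription factor activity. After 24 h compound exposure, reporter mRNA was quantified by RT-PCR, fluorescent labelling, HpaI digestion and capillary electrophoresis; bidirectional fitting versus DMSO baseline.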

[12] = ATG_GRE_CIS: Attagene CIS-FACTORIAL HepG2 Assay for human Glucocorticoid Response Elements (GRE) (AID 2282947); settings: HepG2 GRE cis-reporter, Attagene multiplex mRNA; actives raise or lower the signal
How it was run: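 Reporter transcripts read by RT-PCR with capillary electrophoresis fluorescence after a 24 h chemical exposure of HepG2 cells transiently transfected with multiple cis-element reporter units. Gain or loss fitted against DMSO.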

[13] = ATG_ISRE_CIS: Attagene CIS-FACTORIAL HepG2 Assay for human Interferon Regulatory Factor 1 (IRF1) binding to an Interferon-Stimulated Response Element (ISRE) (AID 2282948); settings: HepG2 ISRE cis-reporter (Attagene), mRNA transcription readout; actives raise or lower the signal
How it was run: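 Uses HepG2 liver cells transfected with cis-regulated reporters and measures mRNA 24 h post-dosing through RT-PCR, primer-extension labelling and capillary electrophoresis, with DMSO as negative control.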

[14] = ATG_M_32_CIS: Attagene CIS-FACTORIAL HepG2 Assay for M32 Transcription Factor (Internal Marker) (AID 2282949); settings: HepG2 Attagene cis-factorial M32 reporter, mRNA; actives raise or lower the signal;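 also: background control marker of the multiplexed CIS panel rather than a real target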
How it was run: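 HepG2 human liver cells transiently transfected with cis-promoter-driven multiple reporter transcription units, dosed 24 h. Reporter mRNA quantified by RT-PCR, FAM-labelled primer extension, HpaI digest and capillary electrophoresis; bidirectional fit versus DMSO baseline.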

[15] = ATG_M_06_CIS: Attagene CIS-FACTORIAL HepG2 Assay for M06 Transcription Factor (Internal Marker) (AID 2282950); settings: HepG2 Attagene CIS-FACTORIAL M06 internal marker reporter; actives raise or lower the signal
How it was run: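 Fluorescence-labelled RT-PCR products from cis-promoter reporter units, cut with HpaI and resolved by capillary electrophoresis, give the signal. Cells are human HepG2, dosed for 24 h. Serves as background control, fitted relative to DMSO.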

[16] = molecular target: Hepatocyte nuclear factor 6 (Homo sapiens) (UniProt Q9UBC0); experiment: ATG_HNF6_CIS: Attagene CIS-FACTORIAL HepG2 Assay for human Hepatocyte Nuclear Factor 6 (HNF6) (AID 2282952); settings: HepG2 Attagene cis-factorial HNF6 reporter transcription; actives raise or lower the signal
How it was run: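 Activity values derive from bidirectional fitting against DMSO of reporter mRNA levels, measured by capillary electrophoresis of labelled RT-PCR products from HepG2 cells exposed 24 h.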

[17] = molecular target: Heat shock factor protein 1 (Homo sapiens) (UniProt Q00613); experiment: ATG_HSE_CIS: Attagene CIS-FACTORIAL HepG2 Assay for human Heat Shock Transcription Factor 1 (HSE) (AID 2282953); settings: HepG2 HSE cis-reporter, Attagene RNA transcription; actives raise or lower the signal
How it was run: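 After a 24 h incubation with test chemical, transfected HepG2 cells were harvested for RNA; reporter transcripts were measured by RT-PCR and capillary electrophoresis. Values reflect gain or loss of signal relative to DMSO.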

[18] = ATG_MRE_CIS: Attagene CIS-FACTORIAL HepG2 Assay for human Metal Responsive Element (MRE) (AID 2282954); settings: HepG2 MRE cis-reporter transcription, Attagene multiplex; actives raise or lower the signal
How it was run: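 Endogenous MRE-dependent transcription read as reporter mRNA in transiently transfected human HepG2 cells at 24 h. RNA reverse-transcribed, PCR-amplified, labelled and resolved by capillary electrophoresis; gain or loss relative to DMSO.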

[19] = molecular target: Hypoxia-inducible factor 1-alpha (Homo sapiens) (UniProt Q16665); experiment: ATG_HIF1a_CIS: Attagene CIS-FACTORIAL HepG2 Assay for human Hypoxia Inducible Factor 1 (HIF1A) (AID 2282951); settings: HepG2 Attagene cis-factorial HIF1a reporter transcription; actives raise or lower the signal
How it was run: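 Transient MRTU transfection of human HepG2 liver cells, 24 h compound treatment, then total RNA isolation, oligo(dT) reverse transcription, PCR amplification, fluorescent labelling and capillary electrophoresis of reporter fragments. Gain or loss relative to DMSO.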

[20] = molecular target: Hepatocyte nuclear factor 3-beta (Homo sapiens) (UniProt Q9Y261); experiment: ATG_FoxA2_CIS: Attagene CIS-FACTORIAL HepG2 Assay for human Forkhead box A2 (FOXA2) (AID 2282942); settings: HepG2 cis-reporter transcription factor activity, 24 h; actives raise or lower the signal
How it was run: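 Transient MRTU transfection of HepG2 liver cells; 24 h treatment; total RNA → oligo(dT) RT → PCR → FAM primer extension → HpaI cut → CE. Bidirectional fit vs DMSO.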

Measured: AC50

Chain of Bile acid receptor (Homo sapiens) (Q96RI1 whole entry, looked up): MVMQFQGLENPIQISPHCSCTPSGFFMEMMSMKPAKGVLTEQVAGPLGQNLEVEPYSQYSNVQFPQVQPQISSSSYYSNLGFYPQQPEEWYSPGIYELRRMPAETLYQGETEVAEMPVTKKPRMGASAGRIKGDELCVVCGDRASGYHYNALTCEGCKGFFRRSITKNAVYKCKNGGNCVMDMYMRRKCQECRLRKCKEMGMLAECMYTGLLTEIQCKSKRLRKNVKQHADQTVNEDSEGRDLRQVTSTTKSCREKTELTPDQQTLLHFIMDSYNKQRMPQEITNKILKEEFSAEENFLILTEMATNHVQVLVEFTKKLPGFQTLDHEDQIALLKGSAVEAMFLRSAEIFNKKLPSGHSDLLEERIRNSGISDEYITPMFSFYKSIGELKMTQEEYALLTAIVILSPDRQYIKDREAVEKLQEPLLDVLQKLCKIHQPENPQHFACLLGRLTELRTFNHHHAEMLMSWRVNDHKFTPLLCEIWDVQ
Chain of Hepatocyte nuclear factor 6 (Homo sapiens) (Q9UBC0 whole entry, looked up): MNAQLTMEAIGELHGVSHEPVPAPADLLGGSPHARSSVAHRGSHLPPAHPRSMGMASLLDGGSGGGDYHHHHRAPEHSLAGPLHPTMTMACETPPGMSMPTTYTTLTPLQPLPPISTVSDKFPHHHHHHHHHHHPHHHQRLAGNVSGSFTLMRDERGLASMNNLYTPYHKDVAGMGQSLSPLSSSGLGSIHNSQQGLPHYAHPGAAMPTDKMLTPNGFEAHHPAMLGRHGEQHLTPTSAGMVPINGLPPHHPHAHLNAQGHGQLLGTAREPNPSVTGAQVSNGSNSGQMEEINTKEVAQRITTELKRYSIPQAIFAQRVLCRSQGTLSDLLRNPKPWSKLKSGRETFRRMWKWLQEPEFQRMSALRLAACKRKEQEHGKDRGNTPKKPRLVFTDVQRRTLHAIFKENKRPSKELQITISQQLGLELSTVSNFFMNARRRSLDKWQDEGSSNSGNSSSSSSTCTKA
Chain of Hypoxia-inducible factor 1-alpha (Homo sapiens) (Q16665 whole entry, looked up, the tested form may be a part): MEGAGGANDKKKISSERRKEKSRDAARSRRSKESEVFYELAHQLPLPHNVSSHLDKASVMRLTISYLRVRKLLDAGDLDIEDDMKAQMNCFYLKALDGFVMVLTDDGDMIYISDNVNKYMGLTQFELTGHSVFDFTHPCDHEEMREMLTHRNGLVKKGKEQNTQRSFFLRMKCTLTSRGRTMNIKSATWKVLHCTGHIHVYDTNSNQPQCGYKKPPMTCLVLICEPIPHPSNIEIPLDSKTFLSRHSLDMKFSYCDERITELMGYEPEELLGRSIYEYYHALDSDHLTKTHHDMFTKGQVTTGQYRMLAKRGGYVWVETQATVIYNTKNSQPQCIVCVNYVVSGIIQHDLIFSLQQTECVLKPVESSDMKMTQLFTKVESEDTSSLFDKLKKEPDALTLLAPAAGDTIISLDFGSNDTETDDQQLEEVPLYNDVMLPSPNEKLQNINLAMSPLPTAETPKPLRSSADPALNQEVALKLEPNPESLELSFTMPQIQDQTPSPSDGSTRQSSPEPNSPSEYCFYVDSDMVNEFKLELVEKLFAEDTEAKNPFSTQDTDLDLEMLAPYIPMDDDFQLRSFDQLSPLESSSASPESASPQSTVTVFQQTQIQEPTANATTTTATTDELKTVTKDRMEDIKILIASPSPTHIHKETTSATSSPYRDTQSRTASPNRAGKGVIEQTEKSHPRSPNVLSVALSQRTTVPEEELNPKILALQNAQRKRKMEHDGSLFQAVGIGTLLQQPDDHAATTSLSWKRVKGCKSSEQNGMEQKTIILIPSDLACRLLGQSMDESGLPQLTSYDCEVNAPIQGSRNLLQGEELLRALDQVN
Chain of Transcription factor E2F1 (Homo sapiens) (Q01094 whole entry, looked up): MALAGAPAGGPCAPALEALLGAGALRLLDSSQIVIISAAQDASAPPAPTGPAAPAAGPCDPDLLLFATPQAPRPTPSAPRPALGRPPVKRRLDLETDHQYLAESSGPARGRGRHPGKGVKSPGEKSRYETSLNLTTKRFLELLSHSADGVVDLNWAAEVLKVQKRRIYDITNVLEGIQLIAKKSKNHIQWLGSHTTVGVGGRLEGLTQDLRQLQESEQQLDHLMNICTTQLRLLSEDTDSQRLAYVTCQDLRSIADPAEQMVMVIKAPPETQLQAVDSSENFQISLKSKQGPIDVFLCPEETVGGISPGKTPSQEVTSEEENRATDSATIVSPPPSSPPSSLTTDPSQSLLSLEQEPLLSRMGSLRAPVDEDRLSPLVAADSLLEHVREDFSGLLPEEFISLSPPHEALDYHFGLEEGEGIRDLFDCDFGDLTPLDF
Chain of Heat shock factor protein 1 (Homo sapiens) (Q00613 whole entry, looked up): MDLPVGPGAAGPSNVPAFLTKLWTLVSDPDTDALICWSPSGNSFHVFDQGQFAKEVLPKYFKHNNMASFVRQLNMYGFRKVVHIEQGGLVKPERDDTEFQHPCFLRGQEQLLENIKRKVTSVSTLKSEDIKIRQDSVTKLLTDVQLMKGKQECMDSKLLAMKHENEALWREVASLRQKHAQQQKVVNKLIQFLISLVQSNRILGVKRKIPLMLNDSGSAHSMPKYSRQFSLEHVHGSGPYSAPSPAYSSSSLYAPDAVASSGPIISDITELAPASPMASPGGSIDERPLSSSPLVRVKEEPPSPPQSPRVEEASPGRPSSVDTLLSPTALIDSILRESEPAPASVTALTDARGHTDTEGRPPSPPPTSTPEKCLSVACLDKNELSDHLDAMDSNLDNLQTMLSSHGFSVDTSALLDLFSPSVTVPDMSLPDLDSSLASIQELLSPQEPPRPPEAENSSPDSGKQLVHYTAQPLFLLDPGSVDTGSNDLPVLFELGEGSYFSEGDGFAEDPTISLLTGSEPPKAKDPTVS
Chain of Hepatocyte nuclear factor 3-beta (Homo sapiens) (Q9Y261 whole entry, looked up): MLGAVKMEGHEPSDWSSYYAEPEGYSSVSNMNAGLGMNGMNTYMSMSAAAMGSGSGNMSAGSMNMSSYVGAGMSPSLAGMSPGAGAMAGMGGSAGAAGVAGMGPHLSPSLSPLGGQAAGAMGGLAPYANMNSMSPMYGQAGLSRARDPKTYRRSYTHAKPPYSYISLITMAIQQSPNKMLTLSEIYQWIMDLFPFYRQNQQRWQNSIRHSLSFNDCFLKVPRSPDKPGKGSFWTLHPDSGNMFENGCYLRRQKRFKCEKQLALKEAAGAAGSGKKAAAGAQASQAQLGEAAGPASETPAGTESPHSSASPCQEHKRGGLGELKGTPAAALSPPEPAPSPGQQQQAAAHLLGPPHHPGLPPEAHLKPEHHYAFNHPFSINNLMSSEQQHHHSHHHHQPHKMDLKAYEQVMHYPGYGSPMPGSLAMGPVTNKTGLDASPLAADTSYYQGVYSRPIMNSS

O=C(O)C(F)(F)C(F)(F)C(F)(F)C(F)(F)C(F)(F)C(F)(F)C(F)F
active: [6] 64 µM
not listed: [19] | [20]
inactive: all other assays above

CCCCC(CC)COC(=O)c1ccc(N(C)C)cc1 (centres undefined)
active: [6] 9.36 µM
not listed: [15] | [16] | [19] | [20]
inactive: all other assays above

CC(C)OC(=O)COc1ccc(Cl)cc1Cl
not listed: [20]
inactive: all other assays above

OCC(F)(F)C(F)(F)C(F)(F)CO
not listed: [15] | [16] | [20]
inactive: all other assays above

CSc1ccc(Cl)cc1
not listed: [16] | [19] | [20]
inactive: all other assays above

C=CC(=O)OCCC(F)(F)C(F)(F)C(F)(F)C(F)(F)F
not listed: [15] | [16] | [20]
inactive: all other assays above

O=C(c1ccccc1)c1ccc(Cl)cc1
active: [6] 44.4 µM | [17] 153 µM | [18] 57.5 µM
not listed: [16] | [20]
inactive: all other assays above

CCN(CCO)S(=O)(=O)C(F)(F)C(F)(F)C(F)(F)C(F)(F)C(F)(F)C(F)(F)C(F)(F)C(F)(F)F
not listed: [20]
inactive: all other assays above

OCCC(O)CO (centres undefined)
not listed: [15] | [19] | [20]
inactive: all other assays above

CCN=C1C=CC(=C(c2ccc(N(CC)CC)cc2)c2ccc(N(CC)CC)cc2)c2ccccc21
active: [2] 2.01 µM | [4] 0.78 µM | [10] 5.55 µM | [11] 0.911 µM | [13] 0.916 µM | [19] 1.1 µM | [17] 1.01 µM | [18] 1.03 µM
not listed: [20]
inactive: all other assays above

CCC(C)CO (centres undefined)
not listed: [15] | [19]
inactive: all other assays above

CCc1cc(Cc2cc(CC)c(N)c(CC)c2)cc(CC)c1N
active: [1] 54.4 µM | [2] 9.07 µM | [8] 58.8 µM | [10] 60.5 µM | [17] 60 µM | [18] 26.1 µM
not listed: [16] | [20]
inactive: all other assays above

C[C@]12CC[C@H]3C(=CCc4cc(O)ccc43)[C@@H]1CCC2=O
active: [6] 0.0626 µM
not listed: [20]
inactive: all other assays above

CCc1cccc(C)c1N(C(=O)C(=O)O)C(C)COC (centres undefined)
not listed: [20]
inactive: all other assays above

CO[Si](CCCOCC1CO1)(OC)OC (centres undefined)
not listed: [16] | [20]
inactive: all other assays above
